High-throughput results (PubChem BioAssay)
E coli growth-1: E. coli growth inhibition, primary screen, OD600; OD600 absorbance (concentration not given with the values); Escherichia coli growth, 23 h; stronger effect = lower value; actives 0.21% (n = 330,000);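 active means OD600 absorbance below the run mean of sample wells minus 3.6 SD, in any replicate, cut at about 0.56 in these data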
AddAB inh: growth inhibition of E. coli expressing H. pylori AddAB, primary screen, AddAB inhibitor project, absorbance; actives 0.29% (n = 330,000); inhibition, % at 11.9 µM; in the data active means inhibition above about 12%
phage Ecoli inh: growth loss of phage-infected E. coli, primary screen, RecBCD inhibitor project, absorbance, with phage, HTS. inhibition, % at 11.9 µM. actives 0.26% (n = 360,000). AID 651602, 2012; in the data active means inhibition above about 11%
E coli growth-2: E. coli V3065 growth inhibition, primary screen, counter-screen for AddAB inhibitor project, absorbance, OD600; 18 h; inhibition, % at 11.9 µM; actives 0.27% (n = 330,000);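 active means inhibition above the campaign's mean inhibition across all tested compounds plus 3 SD, cut at about 9.9% in these data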;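 further: uninfected addAB+ strain grown without phage in ampicillin broth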
Tat export inh: E. coli Tat export inhibitors, primary screen, MC4100, TorA-mCherry reporter, fluorescence, single point; inhibition, % at 10 µM; actives 0.036% (n = 340,000);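 active means mean replicate inhibition at least 50% and at least half of replicates individually reaching 50%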;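 further: exported cargo escapes ClpAP degradation while cytoplasmic cargo is degraded and loses fluorescence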
AddAB confirm: growth loss of phage-infected E. coli expressing H. pylori AddAB, confirmation, AddAB inhibitor project, absorbance, E. coli V3065, T4 phage, triplicate | AID 488942, 2010 | OD; T4 phage with gene 2 nonsense mutations | inhibition, % at 11.9 µM | shares compounds with AddAB inh | actives 64% (n = 880);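 active means mean inhibition above a set limit taken from the earlier primary screen, cut at about 13% in these data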;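 further: higher means less bacterial growth since AddAB block lets phage replicate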
RecBCD counter: growth loss of RecBCD+ E. coli with mutant T4 phage, counter-screen for AddAB inhibitor project, absorbance, V66 E. coli | shares compounds with AddAB inh | OD growth | inhibition, % at 11.9 µM | actives 73% (n = 880) | AID 488955, 2010;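 active means mean inhibition above the mean of solvent-only control wells plus 3 SD, cut at about 4% in these data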;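 further: optical density read after an 18 h incubation at 37 °C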
bact viab count: bacterial viability inhibition counter-screen, confirmation, counter-screen for AddAB inhibitor project, absorbance | inhibition, % at 11.9 µM | actives 35% (n = 880) | AID 488956, 2010 | absorbance (AddAB counterscreen) | shares compounds with AddAB inh; in the data active means inhibition above about 25%
Of the large screens only hits and unclear results are named; the others gave an inactive call (follow-up assays come after a bar, where shown). In the library only some 0.5% were active in any assay of this set; here they are far more common.

Cc1ccc2[nH]c3c(NCc4ccccc4)ncnc3c2c1	E coli growth-1 0.464 (no result: AddAB inh, E coli growth-2, Tat export inh)
CC(O)C1CNCCN1CCc1cccc2ccccc12 (stereo not drawn)	none (no result: AddAB inh, phage Ecoli inh, E coli growth-2, Tat export inh)
CC(=NNC(=O)CCCNc1ccccc1)c1ccncc1	none (no result: AddAB inh, phage Ecoli inh, E coli growth-2, Tat export inh)
Cc1ccc(-c2nn(-c3ccccc3)cc2CO)cc1	none
Cc1cc(C)nc(SCc2ccc(C(=O)N/N=C/c3cccc(O)c3O)cc2)n1	AddAB inh 12 (no result: E coli growth-1) | AddAB confirm inactive | RecBCD counter 5.0 | bact viab count inactive
FC(F)(F)c1cc(C(F)(F)F)c2ccc(N3CCN(c4ccc(Cl)cc4)CC3)nc2n1	none
C[n+]1ccccc1/C=C1\Sc2ccccc2N1CCO	none
CC(C)(C)Nc1ncnc2sc(-c3ccccc3)cc12	none
CCCc1c(C)nc2ccc(OC)cc2c1SCCC(=O)O	AddAB inh 15 | AddAB confirm inactive | RecBCD counter inactive | bact viab count inactive
CCn1cc(C(=O)O)c(=O)c2cnc(N3CCN(C(=S)Nc4ccccc4)CC3)nc21	E coli growth-1 0.44, AddAB inh 98, E coli growth-2 50 | AddAB confirm inactive | RecBCD counter inactive | bact viab count inactive
CCc1cccc2c1Sc1ccccc1CC2N1CCNCC1 (stereo not drawn)	none
COC(=O)c1cccc(-c2ccc(C=NN3C(=O)C4C5C=CC(C6CC56)C4C3=O)o2)c1 (stereo not drawn)	none (no result: AddAB inh, phage Ecoli inh, E coli growth-2, Tat export inh)
CCC(O)=NS(=O)(=O)c1ccc(N=NN(C)C)cc1	none (no result: AddAB inh, phage Ecoli inh, E coli growth-2, Tat export inh)
CCN(C(=O)C1CCCN(c2nc(-c3ccc(OC)cc3)no2)C1)c1ccccc1F (stereo not drawn)	AddAB inh 22.1 | AddAB confirm inactive | RecBCD counter inactive | bact viab count inactive
CCn1cc(C(=O)N[C@H](C(=O)NCCCOC)C(C)C)c(=O)c2cc3c(cc21)OCO3	none
O=C1C(Nc2ccccc2)=C/C(=N/S(=O)(=O)c2cccs2)c2ccccc21	AddAB inh 16.6 (no result: E coli growth-1, phage Ecoli inh) | AddAB confirm inactive | RecBCD counter 4.7 | bact viab count inactive
CCCCCCCCCn1c2c(c(=N)c3c1CCC3)CCC2	E coli growth-1 0.49, E coli growth-2 10 (no result: phage Ecoli inh)
COc1ccc(N(CC(=O)NN=Cc2cccc3c2OCCO3)S(=O)(=O)c2ccc(NC(C)=O)cc2)cc1	none (no result: AddAB inh, phage Ecoli inh, E coli growth-2, Tat export inh)
O=C(Cc1cccs1)NCCn1ccc2ccccc21	AddAB inh 99, E coli growth-2 95 | AddAB confirm inactive | RecBCD counter inactive | bact viab count inactive
O=[N+]([O-])c1ccc(/C=N/n2cnc3ccccc32)s1	AddAB inh 15.4 (no result: E coli growth-1) | AddAB confirm 97.7 | RecBCD counter 5.9 | bact viab count inactive
COc1ccc(Cc2nnc(NN)[nH]c2=O)cc1OC	E coli growth-1 0.0805, AddAB inh 97.2, E coli growth-2 92.7 | AddAB confirm 98.8 | RecBCD counter 11.5 | bact viab count 96.6
O=C(CSc1nc2ccccc2[nH]1)Nc1ccc2c(c1)CCC2	AddAB inh 17.5 | AddAB confirm inactive | RecBCD counter 5.2 | bact viab count inactive
Cc1nn(-c2ccccc2)c(Cl)c1C=NNC(N)=O	none (no result: AddAB inh, phage Ecoli inh, E coli growth-2, Tat export inh)
CCOc1ccc(Cc2onc3c2C(=O)CCC3)cc1OCC	AddAB inh 99, E coli growth-2 97 | AddAB confirm inactive | RecBCD counter inactive | bact viab count inactive
CCCOc1ccc(C=NNC(=S)Nc2ccccc2[N+](=O)[O-])c(O)c1	none (no result: AddAB inh, phage Ecoli inh, E coli growth-2, Tat export inh)
O=C1c2cccc3c([N+](=O)[O-])ccc(c23)C(=O)N1O	AddAB inh 35, phage Ecoli inh 44, E coli growth-2 50, Tat export inh 81 (no result: E coli growth-1) | AddAB confirm 86 | RecBCD counter 74 | bact viab count 81
NC(=S)Cc1ccc(Cl)cc1Cl	none
COc1ccc(-c2oc3cc(OC(C)=O)cc(OC(C)=O)c3c(=O)c2OC)cc1	none (no result: AddAB inh, E coli growth-2)
CCS(=O)(=O)c1ccc(OC)c(N=Nc2ccc(O)c3ncccc23)c1	none
CCOc1ccc(S(=O)(=O)n2cc(F)c(=O)[nH]c2=O)cc1[N+](=O)[O-]	AddAB inh 23.6, E coli growth-2 17.1 | AddAB confirm inactive | RecBCD counter inactive | bact viab count inactive
COc1c(O)c(O)c2oc(-c3ccccc3)cc(=O)c2c1OC	AddAB inh 16.1 | AddAB confirm 14.3 | RecBCD counter 9.2 | bact viab count inactive
c1ccc(C2C3CN(CC4CCCCC4)C(c4ccccc4)C34CC2(c2ccccc2)C4)cc1 (stereo not drawn)	none (no result: AddAB inh, phage Ecoli inh, E coli growth-2, Tat export inh)
O=C(Nc1ccc(Cl)cc1)NN1CCCCCC1	none (no result: AddAB inh, E coli growth-2)
CCOC(=O)N/N=C(/C)c1ccc([N+](=O)[O-])o1	AddAB inh 32, E coli growth-2 30 (no result: E coli growth-1) | AddAB confirm 101 | RecBCD counter 13 | bact viab count 39
CCn1c(CCc2ccccc2)n[nH]c1=S	none
O=S(c1cc(Cl)cc(Cl)c1O)c1cc(Cl)cc(Cl)c1O	none (no result: E coli growth-1, AddAB inh, E coli growth-2, Tat export inh)
CC(C)CC1CN=C(N)N1CC1CCCN1CC(C)N1CC(Cc2ccccc2)N(CCc2ccc(Cl)c(Cl)c2)C1=N (stereo not drawn)	E coli growth-1 0.2 (no result: AddAB inh, phage Ecoli inh, E coli growth-2, Tat export inh)
CCn1cc(C(=O)NC2CCCCC2C)c(=O)c2ccc(C)nc21 (stereo not drawn)	E coli growth-1 0.059
CCn1cc(C(=O)O)c(=O)c2cnc(N3CCN(C(=S)Nc4ccccc4C(F)(F)F)CC3)nc21	AddAB inh 98, E coli growth-2 95 | AddAB confirm 49 | RecBCD counter inactive | bact viab count inactive
O=C(O)c1cccc(-c2ccc(C=c3sc4nc5ccccc5n4c3=O)o2)c1	none (no result: AddAB inh, phage Ecoli inh, E coli growth-2, Tat export inh)
CCCC(CN1CCCC1CN1C(N)=NCC1Cc1ccccc1)N1CC(Cc2ccccc2)N(CCCC2CCCC2)C1=N (stereo not drawn)	E coli growth-1 0.344 (no result: AddAB inh, phage Ecoli inh, E coli growth-2, Tat export inh)
CC(=O)Nc1cccc(C(=O)NCCc2ccco2)c1	AddAB inh 12, E coli growth-2 12 | AddAB confirm inactive | RecBCD counter 10 | bact viab count inactive
